# Screening data deposited in PubChem BioAssay by Broad Institute.
# BL2 CD40 inh = CD40 pathway inhibition in BL2 cells; BL2 NF-kB luciferase reporter, CD40L-induced, 4 h; inhibition, % at 10 µM; hit rate 0.94% among 83,000; AID 1053188;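 active = mean inhibition of at least 50% with a set share of replicates also reaching that level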;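 also: 0% = neutral control wells and 100% = IKK inhibitor VII at 50 µM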
# * = called active by the depositor; [ ] = another dose, or the depositor's remark. The sample as a whole holds a higher share of hits than the screen did.
SMILES,BL2 CD40 inh
Cc1ccc(CN(C)C[C@@H]2OCc3cn(nn3)CCCC(=O)N([C@H](C)CO)C[C@@H]2C)cc1,-3
CCC(=O)N1C[C@H]2[C@@H](c3ccccc31)[C@@H](CO)N2Cc1ccccc1Cl,4[25 µM]
CN1[C@@H]2c3ccc(C4=CCCCC4)c(=O)n3C[C@H]1[C@H](CO)[C@H]2C(=O)NCc1cccc(F)c1,-8[25 µM]
N#Cc1ccc(-c2ccc3c(c2)[C@@H]2[C@@H](CCN2C(=O)C2CC2)[C@H](CO)N3)cc1,2
O=C(Nc1ccccc1F)N[C@@H]1C=C[C@@H](CC(=O)N2CCCCC2)O[C@@H]1CO,3
C[C@H]1CCCCO[C@@H](CN(C)Cc2ccncc2)[C@@H](C)CN([C@@H](C)CO)C(=O)c2cc(NS(=O)(=O)c3ccc(Cl)cc3)ccc2O1,11[25 µM]
CCCC(CC)Sc1nc2c([nH]1)c(=S)n(C)c(=O)n2C (stereo not given),-45
N#C[C@@H]1[C@H](c2ccc(C#Cc3ccccc3F)cc2)[C@H](CO)N1C(=O)c1cccnc1,11[25 µM]
Clc1ccc(-c2cnc3n2CCCCC3)cc1,-3
O=C(COC(=O)c1ccccc1[N+](=O)[O-])c1ccc2c(c1)OCO2,88*
C[C@H]1CN([C@@H](C)CO)C(=O)CCCn2cc(nn2)CO[C@H]1CN(C)Cc1ccc2c(c1)OCCO2,1
Nc1nc(N)c2cc(Sc3ccc(Cl)cc3)ccc2n1,0
Oc1c(C(Nc2ccccn2)c2ccccn2)ccc2cccnc12 (stereo not given),-6
O=C(O)CCCCCN1C(=O)/C(=C/c2cn(-c3ccccc3)nc2-c2cccs2)SC1=S,-4
O=C(C[C@@H]1C[C@H]2c3cc(NC(=O)NC4CCCCC4)ccc3O[C@H]2[C@@H](CO)O1)NC1CCCCC1,1
COc1cccc(S(=O)(=O)N(C)C[C@@H]2OCc3ccccc3-c3c(n(C)c4ccccc34)C(=O)N([C@H](C)CO)C[C@H]2C)c1,64*[25 µM]
COc1cccc(-c2ccc3c(c2)[C@H]2[C@H](CCN2C(=O)C2CC2)[C@@H](CO)N3)c1,6
N#C[C@@H]1N[C@H](CO)[C@H]1c1ccc(C#CC2CCCC2)cc1,13
CC(C)C#Cc1ccc([C@H]2[C@@H](CO)N(C(=O)c3ccccn3)[C@H]2C#N)cc1,60*[25 µM]
COC(=O)c1ccc(CN2CC(=O)N3[C@@H](CO)[C@@H](c4ccc(Br)cc4)[C@@H]3C2)cc1,4
CC1(C)CC[C@]2(C(=O)n3ccnc3)CC[C@]3(C)[C@H](C(=O)C=C4[C@@]5(C)C=C(C#N)C(=O)C(C)(C)[C@@H]5CC[C@]43C)[C@@H]2C1,92*
C[C@@H]1CN([C@H](C)CO)C(=O)CCCn2cc(nn2)CO[C@@H]1CN(C)Cc1cccc2c1OCCCO2,-9[25 µM]
O=C1N[C@@H](c2ccccc2)COCc2cnnn2CC[C@H]1Cc1ccc(C(F)(F)F)cc1,-5[25 µM]
CC(=O)N1[C@H](CO)[C@@H](c2ccccc2)[C@H]1CN(C)S(=O)(=O)c1ccccc1,-3[25 µM]
O=C(Nc1ccc2c(c1)OCCO2)c1ccccn1,78*
SMILES,BL2 CD40 inh
COC(=O)C(CC(C)C)NC(=O)C(N)Cc1ccccc1 (stereo not given),12
O=C(NCCNc1ccnc2cc(Cl)ccc12)c1ccccc1F,37*
COC(=O)[C@@H]1[C@@H](CO)[C@@H]2Cn3c(ccc(C4=CCCCC4)c3=O)[C@@H]2N1C(=O)C1CCCC1,-4
COC(=O)C1CC(=O)N(Cc2ccccc2)C1 (stereo not given),3
COc1cccc(C(=O)Nc2ccc3c(c2)OC[C@H](C)N(C(=O)C2CCCC2)C[C@@H](C)[C@H](OC)CN(C)C3=O)c1,-1
c1coc(-c2nnc(-c3ccc4c(c3)OCO4)o2)c1,-46
COCC(C)n1c(C)cc(C(=O)COC(=O)c2cccn2C)c1C (stereo not given),52*
C[C@H]1CN([C@@H](C)CO)C(=O)c2cc(-c3cncnc3)cnc2O[C@@H]1CN(C)CC1CCCC1,-1[25 µM]
OC[C@@H]1[C@@H](c2ccc(/C=C/c3ccccc3)cc2)[C@@H]2CN(Cc3ccncc3)CCCCN12,-19[25 µM]
COc1ccc(NS(=O)(=O)c2cccc(C(=O)NN=Cc3ccc(OC)cc3OC)c2)cc1,-4
N#CC1(NC(=O)COC(=O)c2cc([N+](=O)[O-])ccc2N2CCCC2)CCCCC1,44*
Cc1ccccc1S(=O)(=O)N1[C@H](C#N)[C@@H](c2ccc(C#CC3CCCCC3)cc2)[C@@H]1CO,0
CCNC(=O)COC(=O)c1ccc(-c2nc3ccccc3s2)s1,-56
O=C(N/N=C/c1ccc2c(c1)OCO2)c1ccc2c(c1)OCO2,-62
COc1ccc2[nH]cc(C3N4CC5(C)CN3CC(C)(C4)C5=O)c2c1 (stereo not given),8
Cc1sc2nc(-c3ccco3)oc(=O)c2c1C,-31
Cc1ccc(OCC(=O)N2CCc3ccccc3C2)cc1C,-13
CCCN(C)C[C@@H]1OCCCC[C@H](C)Oc2ccc(NC(=O)CCCN(C)C)cc2C(=O)N([C@@H](C)CO)C[C@@H]1C,-2[25 µM]
Cc1ccc(S(=O)(=O)Nc2ccc3c(c2)C(=O)N(C)[C@H]2CC[C@@H](CC(=O)NCCc4ccncc4)O[C@H]2CO3)cc1,-3[25 µM]
O=S(c1ccccc1O)S(=O)c1ccccc1O (stereo not given),82*
COc1ccc(-c2cc(C(=O)N3CC(C)CC(C)C3)c3ccccc3n2)cc1 (stereo not given),-13
C1CCC(C(CC2CCCCN2)C2CCCCC2)CC1 (stereo not given),78*
CN(C[C@@H]1N[C@H](CO)[C@@H]1c1ccc(C2=CCCCC2)cc1)S(C)(=O)=O,-2
CCC(=O)N1[C@H](CO)[C@@H](c2ccccc2-c2cccc(C)c2)[C@@H]1C#N,-3[25 µM]
Clc1ccc(C[n+]2cc(-c3ccccc3)n3c2CCCCC3)c(Cl)c1,65*
SMILES,BL2 CD40 inh
N#Cc1cccc(-c2ccc(C3[C@@H]4CN(C(=O)C5CCOCC5)C[C@H]3N4)cc2)c1 (stereo not given in full),0[25 µM]
Cc1ccc(S(=O)(=O)N2CC[C@@H]3[C@H](CO)Nc4ccc(-c5ccc(C#N)cc5)cc4[C@@H]32)cc1,10[25 µM]
CN([NH2+][O-])c1cc(O)ccc1O,-25[25 µM]
Cc1ccccc1S(=O)(=O)N1[C@@H](C#N)[C@@H](c2ccc(C#CC3CCCCC3)cc2)[C@@H]1CO,-10
CC(C)CC(NC(=O)N1CCCCCC1)C(=O)NC(Cc1cn(C)c2ccccc12)C(=O)NC(Cc1ccccn1)C(=O)O (stereo not given),-1[25 µM]
CN(Cc1ccccc1)C(=O)COC(=O)c1cncc(Br)c1,-4
N=C(N)c1ccc(OCCCCCOc2ccc(C(=N)N)cc2)cc1,62*
O=C(/C=C/c1cccs1)c1ccc(N2CCOCC2)cc1,54*
O=C(Nc1nc2ccccc2s1)c1ccc(OCC2CCCO2)cc1 (stereo not given),56*
c1ccc(-c2ccccc2OCCOCCN2CCCCC2)cc1,7
CC(C)CC#Cc1ccc([C@@H]2[C@@H](CO)N3C(=O)CN(S(=O)(=O)c4cccc(F)c4)C[C@@H]23)cc1,5[25 µM]
CC1(C)C(=O)N=C2c3ccccc3C(=O)C(=O)C21 (stereo not given),91*[25 µM]
CCCCn1c(NC(=O)c2ccc(Br)o2)c(S(=O)(=O)c2ccccc2)c2nc3ccccc3nc21,66*
Cc1ccccc1OCC(=O)Nc1ccc2c(c1)C(=O)c1ccccc1C2=O,-9
O=C(C1CCCC1)N1CC(=O)N2[C@H](CO)[C@@H](c3ccc(C#CCc4ccccc4)cc3)[C@H]2C1,43
O=C(Nc1ccccn1)c1ccc2nc(-c3ccccc3)c(-c3ccccc3)nc2c1,-3
CSc1nnc(CNC(=O)C23CC4CC(CC(C4)C2)C3)n1Cc1ccccc1,8
Cn1cnc(S(=O)(=O)N2CCCCN3[C@H](CO)[C@@H](c4ccc(C#CC5CCCC5)cc4)[C@@H]3C2)c1,-10[25 µM]
